The panel holds about 83,000 compounds, 20% with a hit somewhere; the sample as a whole holds those more often.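 Values shown are percent growth following 48 h exposure of cells in 96-well plates to a single concentration of compound; below 10 was considered active.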 Values without a mark were called inactive. The source made the active and inactive calls.
Experiments:
Test in all cases: NCI-60 one-dose screen, 48 h (100 = growth as untreated, 0 = no growth, -100 = all killed)
Settings in all cases: 10 µM unless noted
[1] = system: SK-MEL-2 melanoma
[2] = system: EKVX NSCLC
[3] = system: SN12C renal
[4] = system: UO-31 renal
[5] = system: TK-10 renal
[6] = system: ACHN renal
[7] = system: CAKI-1 renal
[8] = system: A498 renal
[9] = system: CCRF-CEM leukemia
[10] = system: MOLT-4 leukemia
[11] = system: SR leukemia
[12] = system: RPMI-8226 leukemia
[13] = system: OVCAR-8 ovarian
[14] = system: OVCAR-5 ovarian
[15] = system: OVCAR-4 ovarian
[16] = system: SK-OV-3 ovarian
[17] = system: IGROV1 ovarian
[18] = system: OVCAR-3 ovarian
[19] = system: HS 578T breast
[20] = system: NCI/ADR-RES ovarian

SMILES	growth [1] [%]	growth [2] [%]	growth [3] [%]	growth [4] [%]	growth [5] [%]	growth [6] [%]	growth [7] [%]	growth [8]	growth [9]	growth [10] [%]	growth [11] [%]	growth [12] [%]	growth [13] [%]	growth [14] [%]	growth [15]	growth [16] [%]	growth [17] [%]	growth [18]	growth [19] [%]	growth [20]
O=C(NC1CCCCCC1)c1ccc2c(=O)n3c(nc2c1)CCCCC3	112	107	97.8	99.8	104	108	108	99.5%	98.8%	128	116	87	101	111	76.2%	108	94.2	110%	83	91.3%
COc1cc(/C=N/NC(=O)c2ccc3nc(-c4ccc(Cl)cc4)[nH]c3c2)cc(OC)c1OC	83.6	95.8	68.5	88.3	77.4	67.4	76	-1.95% (active)	36.6%	41.6	45.7	19.9	60.5	172	102%	87.8	68.4	61.6%	48.3	106%
Cc1ccc(S(=O)(=O)N(CCC(=O)O)c2ccccc2)cc1	109	108	109	106	119	106	93.9	81.3%	94.4%	106	99.3	93.2	101	111	114%	105	123	110%	121	110%
COc1cc(OC)cc(C(=O)Nc2cnc(Nc3ccc(N4CCOCC4)nc3)nc2Oc2ccc(C(F)(F)F)cc2)c1	94.6	90.2	43.6	58.1	81.9	66.4	59.7	77.7%	86%	80.7	73	86.2	39.7	92.9	8.78% (active)	111	77.4	62.8%	30.4	60.1%
O=C(/C=C/c1ccco1)Nc1ncc(Cc2ccc(F)cc2)s1	48.8	29.1	28.5	47.6	62.3	40.2	34.4	19.3%	21.9%	20.9	16.1	32.4	22.2	32.5	63.9%	39.3	27.2	-8.58% (active)	11.3	0.377% (active)
O=C(c1ccc(F)cc1)C1CCN(CCn2c(=O)[nH]c3ccccc3c2=O)CC1	106	89.3	105	64.6	105	94.8	84.2	118%	101%	95.5	99.9	104	103	99.9	109%	102	111	96.9%	108	102%
COc1cc(-c2c(-c3ccccc3)c[nH]c2C(=O)NCCCO)c(OC)c2c1OCO2	109	99.2	97.1	85.7	99	98.9	91.1	74.6%	88.8%	92.5	93.9	99.7	100	99.5	107%	96.4	107	111%	92.9	106%
N#CSCc1cc(Cl)c(CSC#N)cc1Cl	96.5	104	41.5	41.9	94	45.3	38.3	104%	2.13% (active)	17.7	10.8	48.6	94.9	82.9	80.5%	101	84.7	71.3%	82.3	84.5%
